Growth inhibition data for seven compounds are collected here from PubChem BioAssay (NCI).

About 79,000 compounds went through this panel and 15% of them were active in at least one assay; those are over-represented in the sample as a whole. Values without a mark were called inactive. Activity calls are given as the source filed them. Cut-off read from the data, not from the text of the source: active = growth inhibition above about 70%; inactive = the rest.

Test [1] in a line: NCI Yeast Anticancer Drug Screen. Data for the mec2-1 strain (AID 157). Conditions: S. cerevisiae mec2-1 strain, active compounds read high. In a few lines:
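Yeast mec2-1 mutant treated with compound. Readout: growth inhibition vs vehicle controls.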

The nature of test [2]: NCI Yeast Anticancer Drug Screen. Data for the sgs1 mgt1 strain (AID 161).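 Note: 0% = growth of cultures given vehicle only.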 Conditions: S. cerevisiae sgs1 mgt1 strain, active compounds read high. In a few lines:
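Genetically altered yeast, compound exposure, growth inhibition relative to vehicle.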

Test [3] is described as follows: NCI Yeast Anticancer Drug Screen. Data for the cln2 rad14 strain (AID 165).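 Note: 0% = growth equal to vehicle treated cultures.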 The note with it: S. cerevisiae cln2 rad14 strain, active compounds read high. A digest of the protocol: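 cln2 rad14 yeast strain; compound exposure; growth inhibition read vs vehicle controls.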
Test [4] is described as follows: NCI Yeast Anticancer Drug Screen. Data for the bub3 strain (AID 167). The note with it: S. cerevisiae bub3 mutant strain, active compounds read high. A digest of the protocol:
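In this screen, a yeast mutant lacking normal mitotic checkpoint function is challenged with compound. Relative growth versus vehicle gives the inhibition value.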

Test [5] is described as follows: NCI Yeast Anticancer Drug Screen. Data for the mlh1 rad18 strain (AID 175). Conditions: S. cerevisiae mlh1 rad18 strain growth inhibition, active compounds read high. A digest of the protocol: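 Yeast w/ defined DNA-repair lesions; compound exposure; growth vs vehicle controls → % inhibition.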
Test [6] can be described thus: NCI Yeast Anticancer Drug Screen. Data for the rad50 strain (AID 155).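 Note: 0% = growth of vehicle-only cultures of the same strain.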 Conditions: S. cerevisiae rad50 strain growth inhibition; at 50.0 µM; active compounds read high. A digest of the protocol:
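DNA repair mutant yeast, compound exposure, growth read-out; inhibition is taken relative to vehicle.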

The mark [7] stands for this setting: at 5.0 µM (retest, dose inferred, filed as 0.5).
[8] abbreviates: at 50.0 µM (retest, dose inferred, filed as 5.0).

Regarding `NC(=O)COc1ccc([As]=O)cc1` (stereo not given), the growth inhibition in test [1] (at 50.0 µM) is -14.9%; in test [2] (at 50.0 µM) it was -11.9%; in test [3] (at 50.0 µM) it was -48.8%; in test [4] (at 50.0 µM), -33.3%; in test [5] (at 50.0 µM) it was -15.8%.

`C[C@]12CCC(O)CC1=CC[C@@H]1[C@@H]2CC[C@]2(C)C(O)[C@H](n3ccnc3)C[C@@H]12` (stereo not given in full): the growth inhibition in test [1] (at 50.0 µM) is 33.6%; in test [2] (at 50.0 µM), -6.05%; in test [3] (at 50.0 µM) it was 25.1%; in test [4] (at 50.0 µM), -11.7%; in test [5] (at 50.0 µM), -13.4%.

As to `O=[N+]([O-])c1ccc(CCl)cc1`, the growth inhibition in test [6] is 16.4%; in test [1] (at 50.0 µM) it was 30.5%; in test [3] (at 50.0 µM), -15%; in test [4] (at 50.0 µM), -23.9%; in test [5] (at 50.0 µM) it was 26.6%.

On to `COP(=O)(NC(C)=O)OC`, for which the growth inhibition in test [6] was 11.6%; in test [1] (at 50.0 µM), -14.7%; in test [3] (at 50.0 µM) it was -45.8%; in test [4] (at 50.0 µM) it was -10.5%; in test [5] (at 50.0 µM) it was -1.55%.

For the compound `COc1cc(/C=C(\C)[N+](=O)[O-])cc(Br)c1O`, the growth inhibition in test [1] (setting [7]) was 1%; in test [1] (setting [8]) it was 82% (active); in test [1] (at 50.0 µM), 90.8% (active); in test [2] (setting [7]) it was 8%; in test [2] (setting [8]), 91% (active); in test [2] (at 50.0 µM), 91% (active). For the same compound, the growth inhibition was 3% in test [3] (setting [7]); 43% in test [3] (setting [8]); 53.5% in test [3] (at 50.0 µM); -3% in test [4] (setting [7]); 54% in test [4] (setting [8]); 93% (active) in test [4] (at 50.0 µM). Besides, the growth inhibition in test [5] (setting [7]) was 2%; in test [5] (setting [8]), 81% (active); in test [5] (at 50.0 µM), 98.7% (active).

As to `CNC(Cc1ccccc1)c1cccc(O)c1` (stereo not given), the growth inhibition was 4.5% in test [6]; -6.2% in test [1] (at 50.0 µM); -24.9% in test [3] (at 50.0 µM); 0.4% in test [4] (at 50.0 µM); -5.15% in test [5] (at 50.0 µM).

`ClC(CN1CCCCC1)C(Cl)c1ccccc1` (stereo not given): the growth inhibition in test [1] (setting [7]) is 2%; in test [1] (setting [8]), 21%; in test [1] (at 50.0 µM), 4.8%; in test [2] (setting [7]) it was 5%; in test [2] (setting [8]), 53%; in test [2] (at 50.0 µM), 62%. Besides, the growth inhibition in test [3] (setting [7]) was 7%; in test [3] (setting [8]) it was 37%; in test [3] (at 50.0 µM), 53%; in test [4] (setting [7]), 6%; in test [4] (setting [8]), 58%; in test [4] (at 50.0 µM), 51.9%. Besides, the growth inhibition was 16% in test [5] (setting [7]), 57% in test [5] (setting [8]) and 35.1% in test [5] (at 50.0 µM).
